Laboratory results taken from PubChem BioAssay (Tox21).
Results filed as inconclusive are left out. The source made the active and inactive calls. Unless noted, the call rests on the fitted dose curve; in most records, active means well fitted curve in the direction sought with a large enough effect in the repeat runs; inconclusive means weak or mixed curves; inactive means no such curve, though single readings can be large; an effect the other way counts as inactive or inconclusive.

What was measured:
[1] = qHTS assay to identify aromatase inhibitors - cell viability counter screen (AID 743084);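 further: cells stimulated with testosterone during compound exposure; nearly all actives have a fitted effect of over 55% in size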
[2] = biological target: Aryl hydrocarbon receptor (Homo sapiens) (UniProt P35869); experiment: qHTS assay to identify small molecule that activate the aryl hydrocarbon receptor (AhR) signaling pathway (AID 743085);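 further: HG2L7.5c1 human HepG2 liver cells with stably integrated DRE-driven firefly reporter; series mostly up to about 70 µM; nearly all actives have a fitted effect of over 15% in size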
How it was run: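 Luminescence (ONE-Glo) from a dioxin-responsive-element luciferase reporter in HG2L7.5c1 HepG2 cells after 24 hr compound exposure at 37C; viability measured by CellTiter-Fluor fluorescence beforehand.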

[3] = qHTS assay to identify small molecule that activate the aryl hydrocarbon receptor (AhR) signaling pathway - cell viability counter screen (AID 743086);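 further: HepG2 liver cells carrying the AhR DRE luciferase reporter; series mostly up to about 70 µM; nearly all actives have a fitted effect of over 45% in size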
How it was run: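 HepG2-AhR-luc (HG2L7.5c1) cells, 4000/well, treated 24 h at 37 C with compound; viability measured as CellTiter-Fluor fluorescence after 30 min in the same wells as the luciferase read.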

[4] = biological target: Peroxisome proliferator-activated receptor gamma (Homo sapiens) (UniProt P37231); experiment: qHTS assay to identify small molecule agonists of the peroxisome proliferator-activated receptor gamma (PPARg) signaling pathway (AID 743094; active means well fitted activation curve with a large enough effect in the signal ratio in the repeat runs, not every such curve was filed as active; the % refers to the signal ratio)
How it was run: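 Quantitative HTS agonist mode: stable HEK293H line with UAS-beta-lactamase reporter under PPARg control, 17 h compound exposure at 37C, fluorescence after 1 h FRET substrate loading at room temperature.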

[5] = biological target: Peroxisome proliferator-activated receptor gamma (Homo sapiens) (UniProt P37231); experiment: qHTS assay to identify small molecule antagonists of the peroxisome proliferator-activated receptor gamma (PPARg) signaling pathway (AID 743191; calls by dose curve; further: series mostly up to about 63 µM; nearly all actives have a fitted effect of over 30% in size)
How it was run: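 GeneBLAzer PPARg UAS-bla HEK293H cells, 5 h post-plating, exposed to compounds 17 h at 37C. LiveBLAzer B/G FRET substrate added for 1 h at room temperature; beta-lactamase reporter read by fluorescence intensity.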

[6] = qHTS assay for small molecule agonists of the antioxidant response element (ARE) signaling pathway (AID 743202; active means well fitted activation curve with a large enough effect in the signal ratio in the repeat runs, not every such curve was filed as active; the % refers to the signal ratio; further: potency means the concentration at half of the fitted maximal effect)
How it was run: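 Agonist mode reporter screen: HepG2 cells with ARE-controlled beta-lactamase are incubated with test compounds for 16 h at 37 C, and beta-lactamase activity is measured as fluorescence of cleaved B/G FRET substrate.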

[7] = qHTS assay for small molecule activators of the heat shock response signaling pathway - cell viability counter screen (AID 743209); further: nearly all actives have a fitted effect of over 50% in size
How it was run: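 First, HSE-bla HeLa cells were seeded at 1500 cells/well and kept overnight at 37 C. Next, compounds were pinned in and incubated 5 h. After the FRET substrate step, CellTiter-Glo was added and luminescence read 30 min later.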

[8] = qHTS assay to identify small molecule antagonists of the peroxisome proliferator-activated receptor delta (PPARd) signaling pathway - cell viability counter screen (AID 743213); further: nearly all actives have a fitted effect of over 50% in size
How it was run: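 PPARd-bla HEK293H cells (3000/well) got compound plus 300 nM L165041 agonist for 17 h at 37 C. Viability in the same wells came from CellTiter-Glo luminescence after 30 min at room temperature.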

[9] = qHTS assay to identify small molecule antagonists of the farnesoid-X-receptor (FXR) signaling pathway - cell viability counter screen (AID 743221; active means well fitted cell-killing curve with a large enough effect in the repeat runs, not every such curve was filed as active; further: nearly all actives have a fitted effect of over 50% in size)
How it was run: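 Cytotoxicity counter screen run in the FXR-bla reporter wells: HEK 293T cells exposed to compound with 50 uM (final) chenodeoxycholic acid for 16 h, 37 C, then viability measured by CellTiter-Glo luminescence after 30 min, room temperature.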

[10] = biological target: Vitamin D3 receptor (Homo sapiens) (UniProt P11473); experiment: qHTS assay to identify small molecule agonists of the vitamin D receptor (VDR) signaling pathway (AID 743222; calls by dose curve)
How it was run: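 Quantitative HTS agonist-mode screen: compounds in DMSO were pin-transferred onto VDR-bla cells and incubated 16 h at 37C, 5% CO2. Reporter activity was detected with LiveBLAzer B/G FRET substrate after 2 h at room temperature.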

[11] = qHTS assay to identify small molecule antagonists of the peroxisome proliferator-activated receptor gamma (PPARg) signaling pathway - cell viability counter screen (AID 743194); further: nearly all actives have a fitted effect of over 55% in size
How it was run: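 Cytotoxicity counter screen in PPARg-bla HEK293H cells, same wells as reporter assay. Compounds plus 50 nM rosiglitazone (final) for 17 h at 37 C, then viability read by CellTiter-Glo luminescence.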

[12] = qHTS assay for small molecule agonists of the antioxidant response element (ARE) signaling pathway - cell viability counter screen (AID 743203; calls by dose curve; further: nearly all actives have a fitted effect of over 55% in size)
How it was run: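 Seeded at 2,000 cells/well, ARE-bla HepG2 cells were incubated 5 hrs before compound addition. After 16 hrs of treatment at 37C with 5% CO2, CellTiter-Glo reagent was added and luminescence read 30 min later.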

[13] = qHTS assay for small molecule activators of the heat shock response signaling pathway (AID 743210; active means well fitted activation curve with a large enough effect in the signal ratio in the repeat runs, with a control signal flat, not every such curve was filed as active; the % refers to the signal ratio;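 further: HeLa cells with beta-lactamase reporter driven by heat shock elements; series mostly up to about 63 µM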)
How it was run: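 Quantitative high-throughput format using an engineered HeLa line in which heat shock response elements drive beta-lactamase; after 5 h with compound, cells received a B/G FRET substrate and fluorescence was read.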

[14] = qHTS assay to identify small molecule agonists of the peroxisome proliferator-activated receptor delta (PPARd) signaling pathway - cell viability counter screen (AID 743211); further: nearly all actives have a fitted effect of over 55% in size; further: potency means the concentration at half of the fitted maximal effect
How it was run: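 Viability was measured as CellTiter-Glo luminescence (30 min, room temperature) in the same wells as the beta-lactamase readout. GeneBLAzer PPARd UAS-bla HEK293H cells received compound after 5 h plating and were incubated 17 h at 37 C.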

[15] = biological target: Peroxisome proliferator-activated receptor delta (Homo sapiens) (UniProt Q03181); experiment: qHTS assay to identify small molecule agonists of the peroxisome proliferator-activated receptor delta (PPARd) signaling pathway (AID 743212; calls by dose curve)
How it was run: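 Quantitative high-throughput agonist screen in a HEK293H beta-lactamase reporter line under UAS control. Compounds in DMSO, at 37 C. Fluorescence read after 2 h with FRET substrate at room temperature.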

[16] = biological target: Bile acid receptor (Homo sapiens) (UniProt Q96RI1); experiment: qHTS assay to identify small molecule antagonists of the farnesoid-X-receptor (FXR) signaling pathway (AID 743217; active means well fitted inhibition curve with a large enough effect in the signal ratio in the repeat runs, not every such curve was filed as active; the % refers to the signal ratio)
How it was run: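 Antagonist mode against 50 uM (final) chenodeoxycholic acid stimulation in FXR-bla HEK 293T cells, 16 h at 37 °C. Inhibition detected as reduced beta-lactamase activity via LiveBLAzer B/G FRET fluorescence after 2 h at room temperature.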

[17] = qHTS assay to identify small molecule agonists of the farnesoid-X-receptor (FXR) signaling pathway - cell viability counter screen (AID 743218); further: nearly all actives have a fitted effect of over 45% in size
How it was run: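 Cytotoxicity counter-screen run in parallel, same wells: FXR-UAS-bla HEK 293T cells dosed 16 h at 37 C, viability read by CellTiter-Glo luminescence after 30 min at room temperature.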

[18] = biological target: Bile acid receptor (Homo sapiens) (UniProt Q96RI1); experiment: qHTS assay to identify small molecule agonists of the farnesoid-X-receptor (FXR) signaling pathway (AID 743220; active means well fitted activation curve with a large enough effect in the signal ratio in the repeat runs, not every such curve was filed as active; the % refers to the signal ratio; further: potency means the concentration at half of the fitted maximal effect)
How it was run: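 Beta-lactamase reporter under UAS control in GeneBLAzer FXR HEK 293T cells (5000/well) measured with LiveBLAzer FRET substrate after 2 h at room temperature. Compound exposure lasted 16 h at 37C.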

[19] = biological target: Vitamin D3 receptor (Homo sapiens) (UniProt P11473); experiment: qHTS assay to identify small molecule antagonists of the vitamin D receptor (VDR) signaling pathway (AID 743223; active means well fitted inhibition curve with a large enough effect in the signal ratio in the repeat runs, not every such curve was filed as active; the % refers to the signal ratio)
How it was run: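 Antagonist mode: compound added to VDR-bla cells alongside agonist 1alpha,25-dihydroxyvitamin D3 (3 nM final), incubation 16 h at 37C. Read-out is LiveBLAzer FRET fluorescence, 2 h at room temperature.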

[20] = biological target: Peroxisome proliferator-activated receptor delta (Homo sapiens) (UniProt Q03181); experiment: qHTS assay to identify small molecule antagonists of the peroxisome proliferator-activated receptor delta (PPARd) signaling pathway (AID 743215; active means well fitted inhibition curve with a large enough effect in the signal ratio in the repeat runs, not every such curve was filed as active; the % refers to the signal ratio;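 further: cells stimulated with agonist L165041 at 300 nM final during compound exposure; series mostly up to about 62 µM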)
How it was run: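 Inhibition of L165041-driven (300 nM final) PPARd signaling is scored in HEK293H UAS-bla cells. Exposure lasts 17 h at 37 C; beta-lactamase activity is then read by FRET substrate fluorescence after 2 h at room temperature.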
On the % scale 0 is the no-effect control and ±100 the full control effect.

Sequence of Vitamin D3 receptor (Homo sapiens) (P11473 whole entry, looked up): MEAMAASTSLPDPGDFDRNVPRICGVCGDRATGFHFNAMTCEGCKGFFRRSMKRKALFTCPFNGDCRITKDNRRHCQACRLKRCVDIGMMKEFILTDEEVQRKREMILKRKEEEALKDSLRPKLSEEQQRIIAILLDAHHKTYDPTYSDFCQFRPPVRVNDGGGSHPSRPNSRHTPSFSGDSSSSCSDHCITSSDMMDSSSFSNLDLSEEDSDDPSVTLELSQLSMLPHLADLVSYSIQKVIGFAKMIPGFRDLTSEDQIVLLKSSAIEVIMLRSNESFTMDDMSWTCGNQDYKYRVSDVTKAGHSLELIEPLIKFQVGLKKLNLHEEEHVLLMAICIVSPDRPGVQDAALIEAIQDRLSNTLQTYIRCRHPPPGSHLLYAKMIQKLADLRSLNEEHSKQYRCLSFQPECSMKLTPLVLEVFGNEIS
Sequence of Aryl hydrocarbon receptor (Homo sapiens) (P35869 whole entry, looked up): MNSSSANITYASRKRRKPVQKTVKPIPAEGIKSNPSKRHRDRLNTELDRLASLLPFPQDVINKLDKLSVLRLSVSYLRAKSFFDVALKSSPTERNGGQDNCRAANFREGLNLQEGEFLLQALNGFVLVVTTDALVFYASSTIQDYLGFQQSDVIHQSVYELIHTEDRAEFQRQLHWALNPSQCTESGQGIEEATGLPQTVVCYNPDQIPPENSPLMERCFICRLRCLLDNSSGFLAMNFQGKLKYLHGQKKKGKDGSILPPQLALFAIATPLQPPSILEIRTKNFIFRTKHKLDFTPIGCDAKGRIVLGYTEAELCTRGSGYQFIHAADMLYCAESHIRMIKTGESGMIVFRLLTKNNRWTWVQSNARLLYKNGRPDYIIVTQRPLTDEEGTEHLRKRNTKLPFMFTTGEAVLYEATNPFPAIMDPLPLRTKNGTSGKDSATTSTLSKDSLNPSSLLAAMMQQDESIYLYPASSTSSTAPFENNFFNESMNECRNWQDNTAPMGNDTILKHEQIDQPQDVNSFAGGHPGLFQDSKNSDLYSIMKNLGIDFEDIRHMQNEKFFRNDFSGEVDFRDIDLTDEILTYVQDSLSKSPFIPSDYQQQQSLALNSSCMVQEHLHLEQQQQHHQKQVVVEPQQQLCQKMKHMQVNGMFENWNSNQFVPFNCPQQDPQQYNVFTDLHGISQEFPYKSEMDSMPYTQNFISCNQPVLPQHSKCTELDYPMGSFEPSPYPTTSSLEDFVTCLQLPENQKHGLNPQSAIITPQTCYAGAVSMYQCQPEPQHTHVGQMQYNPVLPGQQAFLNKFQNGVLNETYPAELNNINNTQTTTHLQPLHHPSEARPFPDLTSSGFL
Sequence of Bile acid receptor (Homo sapiens) (Q96RI1 whole entry, looked up): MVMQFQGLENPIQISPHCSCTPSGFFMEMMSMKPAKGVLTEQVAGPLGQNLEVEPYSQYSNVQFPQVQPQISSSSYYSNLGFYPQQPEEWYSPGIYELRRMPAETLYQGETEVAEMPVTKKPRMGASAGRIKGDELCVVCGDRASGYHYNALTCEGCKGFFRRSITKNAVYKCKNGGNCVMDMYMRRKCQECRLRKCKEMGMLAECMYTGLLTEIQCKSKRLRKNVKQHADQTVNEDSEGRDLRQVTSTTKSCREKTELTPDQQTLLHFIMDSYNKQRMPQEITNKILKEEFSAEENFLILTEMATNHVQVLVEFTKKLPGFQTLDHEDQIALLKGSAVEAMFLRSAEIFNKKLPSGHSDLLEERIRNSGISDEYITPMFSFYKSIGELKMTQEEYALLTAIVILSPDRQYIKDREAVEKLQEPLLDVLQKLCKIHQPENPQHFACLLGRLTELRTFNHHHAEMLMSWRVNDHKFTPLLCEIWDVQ
Sequence of Peroxisome proliferator-activated receptor gamma (Homo sapiens) (P37231 whole entry, looked up): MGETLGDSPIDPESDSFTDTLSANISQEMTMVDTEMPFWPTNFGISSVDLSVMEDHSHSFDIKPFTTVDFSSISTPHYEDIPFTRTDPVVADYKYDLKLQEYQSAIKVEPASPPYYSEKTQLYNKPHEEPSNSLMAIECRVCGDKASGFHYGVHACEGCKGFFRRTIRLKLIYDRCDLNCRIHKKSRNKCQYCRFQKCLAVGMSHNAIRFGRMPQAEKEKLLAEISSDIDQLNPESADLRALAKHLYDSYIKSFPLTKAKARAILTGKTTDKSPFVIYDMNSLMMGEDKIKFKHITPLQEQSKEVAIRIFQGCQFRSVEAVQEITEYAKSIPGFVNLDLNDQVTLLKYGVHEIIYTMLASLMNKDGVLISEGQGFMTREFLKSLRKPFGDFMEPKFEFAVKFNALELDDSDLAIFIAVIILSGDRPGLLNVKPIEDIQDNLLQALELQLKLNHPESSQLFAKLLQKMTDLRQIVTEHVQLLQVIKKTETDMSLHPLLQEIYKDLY
Sequence of Peroxisome proliferator-activated receptor delta (Homo sapiens) (Q03181 whole entry, looked up): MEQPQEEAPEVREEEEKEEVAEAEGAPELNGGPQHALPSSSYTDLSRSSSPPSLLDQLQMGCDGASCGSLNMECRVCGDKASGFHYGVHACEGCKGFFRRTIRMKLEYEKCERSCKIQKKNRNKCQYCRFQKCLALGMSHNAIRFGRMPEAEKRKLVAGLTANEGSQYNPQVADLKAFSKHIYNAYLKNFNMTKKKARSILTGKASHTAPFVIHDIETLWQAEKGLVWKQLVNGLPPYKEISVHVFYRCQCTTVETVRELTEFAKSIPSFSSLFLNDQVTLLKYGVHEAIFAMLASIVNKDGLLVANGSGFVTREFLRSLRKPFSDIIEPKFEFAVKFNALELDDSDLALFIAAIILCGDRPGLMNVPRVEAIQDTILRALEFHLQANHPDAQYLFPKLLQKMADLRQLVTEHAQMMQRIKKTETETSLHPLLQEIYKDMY

S=C([S-])NCCNC(=S)[S-].[Mn+2]
inactive: Potency [1] | Potency [2] | Potency [3] | Potency [4] | Potency [5] | Potency [7] | Potency [8] | Potency [9] | Potency [10]
active: Potency [6] 6.86 µM

CCCCOC(=O)CCCCCCCC(=O)OCCCC
inactive: Potency [1] | Potency [2] | Potency [3] | Potency [4] | Potency [5] | Potency [11] | Potency [12] | Potency [7] | Potency [13] | Potency [14] | Potency [15] | Potency [8] | Potency [16] | Potency [17] | Potency [18] | Potency [9] | Potency [10]

CCCCCCCCCCCCN1CCCCCC1=O
inactive: Potency [1] | Potency [2] | Potency [3] | Potency [4] | Potency [5] | Potency [11] | Potency [12] | Potency [15] | Potency [8] | Potency [16] | Potency [18] | Potency [10]

CC(COCCO)OCCO (stereo not drawn)
inactive: Potency [1] | Potency [2] | Potency [3] | Potency [4] | Potency [5] | Potency [11] | Potency [7] | Potency [13] | Potency [8] | Potency [16] | Potency [17] | Potency [18] | Potency [9] | Potency [10] | outcome [19]

CC(CSC(=O)c1ccccc1)C(=O)N1C[C@@H](Sc2ccccc2)C[C@H]1C(=O)O (stereo partly drawn)
inactive: Potency [1] | Potency [2] | Potency [3] | Potency [4] | Potency [5] | Potency [11] | Potency [6] | Potency [7] | Potency [13] | Potency [15] | Potency [8] | Potency [20] | Potency [9]

O=C(O)CNCC(=O)O
inactive: activity change, negative = cytotoxicity [1] -0.604% [at 8.47 µM] | activation [2] 1.31% [at 8.47 µM] | viability change, negative = cytotoxic [3] -0.209% [at 8.47 µM] | activation [4] 0.605% [at 7.08 µM] | ratio activity, negative = inhibition [5] 11.9% [at 5.95 µM] | activity change, negative = cytotoxicity [11] 0.536% [at 5.95 µM] | activation [6] -1.79% [at 8.36 µM] | activity change, negative = cytotoxicity [7] 4.62% [at 5.95 µM] | activation [13] -0.342% [at 5.95 µM] | activation [15] 11.6% [at 5.95 µM] | viability change, negative = cytotoxic [8] -5.77% [at 6.26 µM] | activity change, negative = inhibition [16] -18.1% [at 5.95 µM] | viability change, negative = cytotoxic [17] -1.74% [at 5.95 µM] | activation [18] 1.91% [at 5.95 µM] | activation [10] 4.1% [at 6.01 µM]

COc1cc(Cl)ccc1Oc1ccc(Cl)cc1Cl
active: Potency [14] 47.6 µM
inactive: Potency [1] | Potency [2] | Potency [3] | Potency [4] | Potency [11] | Potency [6] | Potency [12] | Potency [7] | Potency [13] | Potency [15] | Potency [8] | Potency [20] | Potency [16] | Potency [17] | Potency [18] | Potency [9] | Potency [10] | outcome [19]

C[C@H](CCC(=O)O)[C@H]1CC[C@H]2[C@@H]3CC[C@@H]4C[C@H](O)CC[C@]4(C)[C@H]3C[C@H](O)[C@]12C
inactive: Potency [1] | Potency [2] | Potency [3] | Potency [4] | Potency [5] | Potency [12] | Potency [13]
active: Potency [18] 49.1 µM

C/C=C/C(=O)CC
inactive: Potency [1] | Potency [2] | Potency [3] | Potency [4] | ratio activity, negative = inhibition [5] 6.72% [at 13.2 µM] | activation [6] -1.61% [at 18.1 µM] | viability change, negative = cytotoxic [12] 0.863% [at 18.1 µM] | activity change, negative = cytotoxicity [7] 2.01% [at 13.2 µM] | activation [13] -0.278% [at 13.2 µM] | activity change, negative = cytotoxicity [14] 2.34% [at 13.2 µM] | activation [15] 2.05% [at 13.2 µM] | viability change, negative = cytotoxic [8] 3.59% [at 13.7 µM] | viability change, negative = cytotoxic [17] 6.33% [at 13.2 µM] | activity change, negative = cytotoxicity [9] -0.419% [at 13.2 µM]
